Measured values from PubChem BioAssay.
Activity calls are given as the source filed them. Unless noted, how the calls were made is not given here.

Experiments:
[1] = A549 cell viability effects, profiling panel, calcein-AM fluorescence, 48 h, basal (AID 1162); details: higher = more signal; further: test concentration not given here
[2] = adipocyte viability effects, profiling panel, cell-based, 3T3-L1 adipocytes, calcein-AM fluorescence, 48 h, basal (AID 1163); details: 3T3-L1 adipocytes viability, higher = more signal; further: test concentration not given here
[3] = HepG2 cell viability effects, profiling panel, calcein-AM fluorescence, 48 h, basal (AID 1164); details: higher = more signal; further: test concentration not given here
[4] = MM1S cell viability effects, profiling panel, calcein-AM fluorescence, 48 h, basal (AID 1165); details: higher = more signal;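 further: viability of MM1S multiple myeloma cells under basal unstimulated conditions; test concentration not given here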
[5] = basal RPMI8226 viability, no added stimulus, profiling panel, cell-based, calcein-AM fluorescence, 48 h, PK04 Diversity Set (AID 1166); details: RPMI8226 myeloma viability, higher = more signal;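 further: cells grown under basal conditions without added stimulus; test concentration not given here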
[6] = basal HepG2 mitochondrial membrane potential changes, profiling panel, cell-based, JC-1 fluorescence, 24 h, 100 nL compound (AID 1167); details: higher = more signal; further: test concentration not given here
[7] = basal 3T3-L1 adipocyte mitochondrial potential changes, profiling panel, cell-based, JC-1 fluorescence, 3T3-L1 adipocytes, 24 h, 100 nL compound (AID 1168); details: JC-1 mitochondrial fluorescence, higher = more signal, called active from +8 up or from −8 down; further: test concentration not given here
[8] = basal RPMI8226 mitochondrial membrane potential changes, profiling panel, cell-based, JC-1 fluorescence, 24 h, 100 nL compound (AID 1169); details: RPMI8226 myeloma, JC-1 mitochondrial potential fluorescence, higher = more signal; further: test concentration not given here
[9] = basal MM1S mitochondrial membrane potential changes, profiling panel, cell-based, JC-1 fluorescence, 24 h, 100 nL compound (AID 1170); details: higher = more signal; further: test concentration not given here
[10] = A549 lung cancer cell viability effects, profiling panel, resazurin fluorescence, 24 h, PK04 Diversity Set (AID 1171); details: higher = more signal, called active from +8 up or from −8 down; further: test concentration not given here
[11] = HepG2 liver cancer cell viability effects, profiling panel, resazurin fluorescence, 24 h, PK04 Diversity Set (AID 1172); details: higher = more signal; further: test concentration not given here
[12] = basal S. cerevisiae growth modulation, no modifier, primary screen, OD600, strain BY4716, 24 h, basal condition (AID 1173); details: OD600, 24 h, higher = more signal, called active from +8 up or from −8 down
[13] = MM1S myeloma cell viability, profiling panel, resazurin fluorescence, basal, 24 h, PK04 Diversity Set (AID 1174); details: higher = more signal, called active from +8 up or from −8 down;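 further: MM1S multiple myeloma cell line; test concentration not given here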
[14] = target: Dihydroorotate dehydrogenase (quinone), mitochondrial (Plasmodium falciparum (isolate 3D7)) (UniProt Q08210); assay: PfDHODH enzyme inhibitors, primary screen, biochemical, C-terminal His tag, absorbance 600 nm (AID 1175); details: DCIP absorbance 600 nm, higher = more signal, called active from +8 up or from −8 down;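 further: recombinant parasite enzyme with a five histidine tag at its C terminus; test concentration not given here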
Dihydroorotate dehydrogenase (quinone), mitochondrial (Plasmodium falciparum (isolate 3D7)), sequence (Q08210 whole entry, looked up): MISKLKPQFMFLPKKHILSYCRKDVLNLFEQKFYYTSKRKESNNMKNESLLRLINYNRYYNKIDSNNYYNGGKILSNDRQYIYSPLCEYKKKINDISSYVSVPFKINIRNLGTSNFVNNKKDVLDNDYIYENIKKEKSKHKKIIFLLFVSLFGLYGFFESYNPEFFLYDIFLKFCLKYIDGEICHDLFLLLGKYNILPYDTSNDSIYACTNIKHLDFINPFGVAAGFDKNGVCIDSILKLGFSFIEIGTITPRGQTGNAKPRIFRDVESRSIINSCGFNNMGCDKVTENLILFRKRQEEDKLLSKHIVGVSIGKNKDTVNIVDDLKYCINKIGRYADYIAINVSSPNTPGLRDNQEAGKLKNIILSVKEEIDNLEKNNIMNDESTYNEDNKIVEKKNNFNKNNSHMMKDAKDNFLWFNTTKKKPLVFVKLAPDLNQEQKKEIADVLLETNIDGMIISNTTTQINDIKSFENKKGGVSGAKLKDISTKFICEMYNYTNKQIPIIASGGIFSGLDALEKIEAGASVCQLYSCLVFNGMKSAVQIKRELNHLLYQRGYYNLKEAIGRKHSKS

[15] = P. aeruginosa biofilm formation inhibitors, primary screen, strain PAO1, LB-PBS medium, absorbance 600 nm (AID 1176); further: test concentration not given here; details: P. aeruginosa PAO1 growth/biofilm, A600, 12 h; higher = more signal
[16] = S. cerevisiae RM11-1a growth modifiers, primary screen, strain RM11-1a, OD600, basal, 24 h (AID 1177); details: OD600, 24 h, higher = more signal, called active from +8 up or from −8 down;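 further: cultures grown under basal conditions with no added stressor; test concentration not given here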
[17] = E. coli acrAB mutant growth effects, primary screen, E. coli filamentation inducers, strain DRC39, OD650, 24 h (AID 1178); details: higher = more signal, called active from +8 up or from −8 down;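 further: growth measured as culture turbidity by optical density at 650 nm; test concentration not given here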
[18] = E. coli acrAB mutant growth effects, primary screen, E. coli filamentation inducers, strain DRC39, OD650, 48 h (AID 1179);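 further: screen aims at cell division blockers that make cells filament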; details: E. coli DRC39 delta-acrAB growth, higher = more signal, called active from +8 up or from −8 down
[19] = RPMI8226 myeloma cell viability, profiling panel, resazurin fluorescence, basal, 24 h, PK04 Diversity Set (AID 1180); details: higher = more signal;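 further: RPMI8826 multiple myeloma cell line at 5000 cells per well; test concentration not given here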
[20] = target: E3 ubiquitin-protein ligase XIAP (Homo sapiens) (UniProt P98170); assay: XIAP binders, primary screen, biophysical, small-molecule microarray, fluorescence 635 nm (AID 1181); details: small-molecule microarray binding, higher = more signal;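 further: score merges 667 nm emission and signal to noise over triplicate slides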
E3 ubiquitin-protein ligase XIAP (Homo sapiens), sequence (P98170 whole entry, looked up): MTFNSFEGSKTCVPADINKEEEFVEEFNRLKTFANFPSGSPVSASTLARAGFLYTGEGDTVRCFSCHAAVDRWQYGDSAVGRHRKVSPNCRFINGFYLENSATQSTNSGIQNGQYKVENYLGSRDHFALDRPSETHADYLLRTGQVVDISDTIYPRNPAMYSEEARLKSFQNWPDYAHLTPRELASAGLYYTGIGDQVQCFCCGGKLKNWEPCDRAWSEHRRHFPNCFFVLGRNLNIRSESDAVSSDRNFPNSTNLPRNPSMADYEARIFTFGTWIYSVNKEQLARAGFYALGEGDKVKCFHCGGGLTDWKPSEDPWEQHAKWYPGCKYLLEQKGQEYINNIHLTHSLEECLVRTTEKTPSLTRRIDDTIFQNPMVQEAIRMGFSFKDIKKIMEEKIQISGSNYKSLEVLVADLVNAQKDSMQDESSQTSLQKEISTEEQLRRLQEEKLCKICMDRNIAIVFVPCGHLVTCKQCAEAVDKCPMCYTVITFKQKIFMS

Row | SMILES | z-score [1] | z-score [2] | z-score [3] | z-score [4] | z-score [5] | z-score [6] | z-score [7] | z-score [8] | z-score [9] | z-score [10] | z-score [11] | z-score [12] | z-score [13] | composite z-score [14] | z-score [15] | z-score [16] | z-score [17] | z-score [18] | z-score [19] | composite z-score [20]
1 | COCCOC(=O)N1C(=O)[C@@]2(c3cc(C#Cc4ccc(OC)cc4)ccc31)[C@H](C(=O)Nc1nc3ccccc3s1)[C@H]1C(=O)O[C@H](c3ccccc3)[C@H](c3ccccc3)N1[C@@H]2c1ccc(OCCO)cc1 | -0.205 | -0.106 | -1.07 | -1.59 | -0.482 | -3.17 | 2.92 (inactive) | -0.604 | -1.44 | -0.0799 (inactive) | -0.635 | 3.03 (inactive) | -0.63 (inactive) | -0.27 (inactive) | 2.32 (inactive) | 3.64 (inactive) | -0.358 (inactive) | -0.486 (inactive) | -0.56 | -0.075
2 | COc1ccc(CCNC(=O)[C@@H]2c3ccccc3C(=O)N(Cc3cc(C(F)(F)F)cc(C(F)(F)F)c3)[C@H]2c2ccc(CO)cc2)cc1 | 1.64 | 1.58 | 1.17 | -1.4 | -0.35 | 1.61 | -0.497 (inactive) | -0.0116 | 0.29 | 0.349 (inactive) | 0.317 | -0.662 (inactive) | -0.295 (inactive) | -0.928 (inactive) | 0.279 (inactive) | 0.864 (inactive) | 0.619 (inactive) | 0.591 (inactive) | 0.451 | -0.213
3 | C=C(C(=O)CC[C@@H](OC(C)=O)c1ccc(CO)o1)C(C)C | -0.306 | -0.317 | -0.261 | -1.39 | -0.812 | -1.5 | 0.241 (inactive) | 0.544 | -0.591 | 0.246 (inactive) | -0.192 | -0.788 (inactive) | 0.0874 (inactive) | -1.75 (inactive) | 2.05 (inactive) | -0.396 (inactive) | -0.351 (inactive) | -0.374 (inactive) | 0.0268 | 0.68
4 | NC(N)=NCCCn1cc(CNC(=O)[C@@H](N)Cc2ccccc2)nn1 | -0.531 | -0.637 | -0.948 | -0.0334 | -1.23 | -0.868 | -0.283 (inactive) | 0.714 | 0.225 | -0.414 (inactive) | -0.686 | -0.85 (inactive) | -0.433 (inactive) | -2.75 (inactive) | -0.264 (inactive) | -0.297 (inactive) | 0.19 (inactive) | -0.0439 (inactive) | -0.68 | 0.012
5 | Cc1ccc(S[C@]2(C(=O)O)CC(=O)N(Cc3cc(C(F)(F)F)cc(C(F)(F)F)c3)[C@@H]2c2ccc(CO)cc2)cc1 | -0.192 | -0.228 | -0.618 | -0.424 | -0.82 | -0.555 | -0.717 (inactive) | 0.83 | -0.694 | -0.0055 (inactive) | -0.403 | -0.54 (inactive) | -0.543 (inactive) | -0.254 (inactive) | 0.761 (inactive) | 0.988 (inactive) | -0.296 (inactive) | -0.526 (inactive) | -0.278 | -0.053
6 | COc1ccc(-c2cc3c(c(CCc4ccccc4)n2)[Si](C(C)C)(C(C)C)OC3)cn1 | 0.342 | -0.171 | -0.999 | -1.68 | -2.05 | -0.911 | -0.315 (inactive) | -0.738 | -0.24 | 2.35 (inactive) | 1.09 | 0.0476 (inactive) | 0.42 (inactive) | -0.319 (inactive) | -1.29 (inactive) | 0.817 (inactive) | 0.152 (inactive) | 0.469 (inactive) | 1.18 | 0.136
7 | O=C1C2C=CC(C(O)c3ccc(Br)cc3)N(Nc3ccccc3F)C2C(=O)N1c1ccccc1 (stereo not given) | 1.79 | 0.085 | 0.418 | 1.05 | -0.0004 | -0.629 | -1.56 (inactive) | 0.417 | -1.46 | 0.0502 (inactive) | 0.732 | -2.45 (inactive) | -0.18 (inactive) | 0.356 (inactive) | 0.629 (inactive) | -1.17 (inactive) | 0.774 (inactive) | 2.06 (inactive) | 0.489 | 0.0933
8 | COC(=O)c1cn(C[C@@H](Cc2ccccc2)NC(=O)N[C@H](CO)CCc2oc(C(C)=O)c(C(=O)OC)c2C(=O)OC)nn1 | -0.282 | 0.53 | -0.0248 | 0.408 | 0.206 | 0.629 | 1.09 (inactive) | -0.0706 | 0.962 | 0.0604 (inactive) | 0.0852 | -1.3 (inactive) | 0.438 (inactive) | 0.223 (inactive) | -0.227 (inactive) | -0.504 (inactive) | 1.3 (inactive) | 0.604 (inactive) | -0.181 | -0.02
